Reference: PubChem BioAssay (Tox21)
Inconclusive results are not listed. Active and inactive are the calls of the source. Unless noted, calls come from the whole dose curve.

Experiments:
[1] = Nuclear factor erythroid 2-related factor 2/antioxidant responsive element (Nrf2/ARE) small molecule agonists: qHTS cell viability counter screen in human keratinocytes (AID 1919968; active = well fitted curve in the direction sought with a large enough effect in the repeat runs; an effect the other way counts as inactive or inconclusive; note: nearly all actives have a fitted effect of over 55% in size)
Procedure, shortened: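 Cytotoxicity was multiplexed with the Nrf2/ARE luciferase assay in the same wells. Stably transfected HaCaT keratinocytes were treated with test compounds for 23 h at 37 C. Cell viability was then measured by CellTiter-Fluor fluorescence.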

[2] = Nuclear factor erythroid 2-related factor 2/antioxidant responsive element (Nrf2/ARE) small molecule agonists: luciferase reporter gene qHTS assay in human keratinocytes (AID 1919969); note: nearly all actives have a fitted effect of over 35% in size
[3] = target: Gonadotropin-releasing hormone receptor (Homo sapiens) (UniProt P30968); experiment: Human gonadotropin-releasing hormone receptor (GnRHR) small molecule agonists, calcium flux assay in GnRHR-HEK293 cells (AID 1920063); note: nearly all actives have a fitted effect of over 35% in size
Chain of Gonadotropin-releasing hormone receptor (Homo sapiens) (P30968 whole entry, looked up): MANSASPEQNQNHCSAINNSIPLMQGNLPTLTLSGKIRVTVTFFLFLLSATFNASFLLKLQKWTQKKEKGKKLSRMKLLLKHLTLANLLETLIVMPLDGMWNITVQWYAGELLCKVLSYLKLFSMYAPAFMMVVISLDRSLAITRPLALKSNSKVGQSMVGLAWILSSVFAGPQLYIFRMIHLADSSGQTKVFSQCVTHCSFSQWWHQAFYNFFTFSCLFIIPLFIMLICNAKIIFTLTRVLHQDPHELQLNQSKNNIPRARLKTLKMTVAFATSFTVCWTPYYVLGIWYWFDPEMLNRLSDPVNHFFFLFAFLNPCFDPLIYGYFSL
Procedure, shortened: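 Agonist activity was measured as intracellular calcium flux in HEK293 cells engineered to stably express human GnRHR. After dye loading for 1 hour at 37 C, compounds in DMSO were added and fluorescence was followed for 3 minutes.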

[4] = target: KiSS-1 receptor (Homo sapiens) (UniProt Q969F8); experiment: Human kisspeptin (KISS1R) small molecule agonists, calcium flux assay in KISS1R-HEK293 cells (AID 1920064; active = well fitted curve in the direction sought with a large enough effect in the repeat runs; an effect the other way counts as inactive or inconclusive)
Chain of KiSS-1 receptor (Homo sapiens) (Q969F8 whole entry, looked up): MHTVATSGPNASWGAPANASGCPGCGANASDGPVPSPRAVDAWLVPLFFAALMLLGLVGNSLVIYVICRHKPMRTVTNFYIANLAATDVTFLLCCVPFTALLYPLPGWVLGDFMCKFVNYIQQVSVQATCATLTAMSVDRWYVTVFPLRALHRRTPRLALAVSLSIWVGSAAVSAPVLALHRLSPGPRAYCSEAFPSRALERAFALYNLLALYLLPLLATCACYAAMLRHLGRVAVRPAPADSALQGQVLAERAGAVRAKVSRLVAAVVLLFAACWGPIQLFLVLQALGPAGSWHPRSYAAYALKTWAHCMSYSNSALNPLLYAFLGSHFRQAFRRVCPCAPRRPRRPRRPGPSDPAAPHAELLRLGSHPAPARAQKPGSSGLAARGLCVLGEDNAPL
Procedure, shortened: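 Agonist activity is monitored as intracellular calcium rise in engineered HEK293 cells carrying human KISS1R. Cells are dye-loaded for 1 h at 37 C before compound addition, and fluorescence is recorded for 3 min.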

[5] = G protein-coupled receptor (GPCR) small molecule agonists, calcium flux assay: HEK293 wild type cell line counter screen (AID 1920065)
Procedure, shortened: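 Seed cells, incubate 18 h (37 C, 5% CO2); add calcium dye, 1 h at 37 C; pin-transfer compounds, ATP control or DMSO; read fluorescence 480/540 nm each second for 3 min.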

[6] = p53 small molecule agonists, cell-based qHTS assay with human liver microsomes (AID 1963577)
Procedure, shortened: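 Compounds act here after metabolic activation: human liver microsomes and NADPH, both at 0.5 mg/mL final, were co-added to p53RE-bla cells. Incubation ran 16 h at 37 C, followed by LiveBLAzer detection.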

[7] = p53 small molecule agonists, cell-based qHTS assay with human liver microsomes: qHTS cell viability counter screen (AID 1963579); note: nearly all actives have a fitted effect of over 45% in size
Procedure, shortened: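 Cells carrying the p53 response-element beta-lactamase reporter are treated for 16 h at 37 C with test compounds in the presence of human liver microsomes and NADPH (both 0.5 mg/mL final); ATP-based CellTiter-Glo luminescence then reports viability.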

[8] = p53 small molecule agonists, cell-based qHTS assay with rat liver microsomes: qHTS cell viability counter screen (AID 1963580); note: nearly all actives have a fitted effect of over 45% in size
Procedure, shortened: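 Cytotoxicity counter screen: intracellular ATP measured by CellTiter-Glo luminescence in the same wells as the beta-lactamase reporter read, on HCT-116 p53RE-bla cells exposed 16 h at 37 C to compounds with rat liver microsomes and NADPH, each 0.5 mg/mL final.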

[9] = p53 small molecule agonists, cell-based qHTS assay: qHTS cell viability counter screen (AID 1963581); note: nearly all actives have a fitted effect of over 45% in size
Procedure, shortened: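 Viability was counter-screened in parallel with the p53 agonist reporter by measuring intracellular ATP luminescence in the same HCT-116 p53RE-bla wells after 16 h compound treatment at 37 C.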

[10] = p53 small molecule agonists, cell-based qHTS assay (AID 1963582; active = well fitted activation curve with a large enough effect in the signal ratio in the repeat runs, not every such curve was filed as active; the % refers to the signal ratio)
Procedure, shortened: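 Cells carrying a p53-responsive bla reporter are treated with test compounds for 16 h at 37 C; beta-lactamase activity is then detected with LiveBLAzer B/G FRET substrate after 2 h at room temperature.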

[11] = target: 5-hydroxytryptamine receptor 2A (Homo sapiens) (UniProt P28223); experiment: 5-hydroxytryptamine receptor 2A (HTR2A) small molecule antagonists, cell-based qHTS assay (AID 1963586); note: nearly all actives have a fitted effect of over 45% in size
Chain of 5-hydroxytryptamine receptor 2A (Homo sapiens) (P28223 whole entry, looked up): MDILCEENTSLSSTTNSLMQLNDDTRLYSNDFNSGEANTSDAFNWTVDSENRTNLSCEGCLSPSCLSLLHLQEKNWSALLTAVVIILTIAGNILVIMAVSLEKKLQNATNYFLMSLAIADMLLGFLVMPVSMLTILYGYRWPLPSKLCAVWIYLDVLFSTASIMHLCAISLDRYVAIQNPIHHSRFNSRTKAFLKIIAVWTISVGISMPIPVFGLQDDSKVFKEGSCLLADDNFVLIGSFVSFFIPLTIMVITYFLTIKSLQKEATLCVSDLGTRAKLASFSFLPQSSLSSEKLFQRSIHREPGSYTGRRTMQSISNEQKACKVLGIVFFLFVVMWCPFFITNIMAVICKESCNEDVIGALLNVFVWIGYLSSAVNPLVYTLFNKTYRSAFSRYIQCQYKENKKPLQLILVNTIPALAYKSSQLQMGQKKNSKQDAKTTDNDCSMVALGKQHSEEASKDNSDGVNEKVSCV
Procedure, shortened: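 CHO cells stably expressing human HTR2A were plated for 18 h at 37 C, then loaded with calcium dye for 1 h. Compounds were preincubated 5 min at room temperature before DOI (4 nM solution) was added. Kinetic fluorescence was read for 3 min.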

[12] = target: Muscarinic acetylcholine receptor M1 (Homo sapiens) (UniProt P11229); experiment: Cholinergic receptor muscarinic 1 (CHRM1) small molecule antagonists, cell-based qHTS assay (AID 1963588); note: nearly all actives have a fitted effect of over 40% in size
Chain of Muscarinic acetylcholine receptor M1 (Homo sapiens) (P11229 whole entry, looked up): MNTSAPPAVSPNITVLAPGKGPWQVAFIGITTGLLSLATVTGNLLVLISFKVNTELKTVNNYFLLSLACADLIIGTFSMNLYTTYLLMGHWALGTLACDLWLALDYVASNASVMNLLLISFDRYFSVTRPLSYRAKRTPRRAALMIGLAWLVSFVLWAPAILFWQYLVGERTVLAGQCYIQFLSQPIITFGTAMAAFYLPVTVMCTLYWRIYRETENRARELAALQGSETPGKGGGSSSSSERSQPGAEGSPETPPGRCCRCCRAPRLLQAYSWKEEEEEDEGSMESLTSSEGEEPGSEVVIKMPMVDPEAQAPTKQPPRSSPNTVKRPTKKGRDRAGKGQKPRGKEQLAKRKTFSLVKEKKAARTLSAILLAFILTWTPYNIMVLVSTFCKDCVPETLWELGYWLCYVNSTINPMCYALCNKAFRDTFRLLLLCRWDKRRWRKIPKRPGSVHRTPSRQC
Procedure, shortened: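 Compounds were tested at 15 concentrations in three independent runs. Dye-loaded CHRM1-CHO cells were exposed 5 min at room temperature before stimulation by acetylcholine added at 50nM. Intracellular calcium was read kinetically on FDSS for 3 min.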

[13] = target: Muscarinic acetylcholine receptor M1 (Homo sapiens) (UniProt P11229); experiment: Cholinergic receptor muscarinic 1 (CHRM1) small molecule agonists, cell-based qHTS assay (AID 1963589); note: nearly all actives have a fitted effect of over 35% in size
Procedure, shortened: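 Cells were plated and incubated 18 h at 37 C/5% CO2, loaded with calcium dye for 1 h at 37 C, then treated with compounds in DMSO. Fluorescence was recorded kinetically at 1 sec intervals.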

[14] = cAMP Responsive Elements (CRE) small molecule agonists, cell-based qHTS assay (AID 1963590)
Procedure, shortened: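 Cells carrying a CRE-driven beta-lactamase reporter (HEK 293T) are seeded, incubated overnight (18 h), and treated with test compounds for 3 h at 37 C; reporter activity is then detected with a FRET substrate after 2 h at room temperature.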

[15] = cAMP Responsive Elements (CRE) small molecule antagonists, cell-based qHTS assay (AID 1963591; active = well fitted inhibition curve with a large enough effect in the signal ratio in the repeat runs, not every such curve was filed as active; the % refers to the signal ratio)
Procedure, shortened: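 Cells (CRE-bla HEK 293T, DMEM with 10% dialyzed FBS and 25 mM HEPES) are seeded and incubated 18 h. Compounds are added with NKH477 agonist at 0.25 uM final for 3 h, then FRET substrate for 2 h.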

[16] = target: Beta-2 adrenergic receptor (Homo sapiens) (UniProt P07550); experiment: Adrenergic beta2 receptor (ADRB2) small molecule antagonists, cell-based qHTS assay (AID 1963592); note: series mostly up to about 92 µM; nearly all actives have a fitted effect of over 50% in size
Chain of Beta-2 adrenergic receptor (Homo sapiens) (P07550 whole entry, looked up): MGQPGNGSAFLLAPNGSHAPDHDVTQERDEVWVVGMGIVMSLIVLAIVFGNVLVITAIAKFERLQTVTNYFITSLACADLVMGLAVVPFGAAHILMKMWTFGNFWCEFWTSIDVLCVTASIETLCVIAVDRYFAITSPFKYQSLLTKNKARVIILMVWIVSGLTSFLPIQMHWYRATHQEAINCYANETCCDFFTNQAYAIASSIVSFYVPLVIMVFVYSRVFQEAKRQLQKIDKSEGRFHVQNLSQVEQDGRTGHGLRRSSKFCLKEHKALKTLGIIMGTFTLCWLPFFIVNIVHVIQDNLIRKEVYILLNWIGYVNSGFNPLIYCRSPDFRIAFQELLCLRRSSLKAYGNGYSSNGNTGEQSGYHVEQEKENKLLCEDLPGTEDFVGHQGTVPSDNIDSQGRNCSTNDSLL
Procedure, shortened: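 Assay format: CHO-ADRB2 cells, 18-20hr seeding at 37C/5% CO2, then compound plus 1nM isoproterenol agonist mix for 0.5hr RT. Homogeneous time-resolved fluorescence cAMP detection after 1hr, expressed as 665/615 nm ratio.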

[17] = target: D(2) dopamine receptor (Homo sapiens) (UniProt P14416); experiment: Dopamine D2 receptor (DRD2) small molecule agonists, cell-based qHTS assay (AID 1963594); note: nearly all actives have a fitted effect of over 35% in size
Chain of D(2) dopamine receptor (Homo sapiens) (P14416 whole entry, looked up): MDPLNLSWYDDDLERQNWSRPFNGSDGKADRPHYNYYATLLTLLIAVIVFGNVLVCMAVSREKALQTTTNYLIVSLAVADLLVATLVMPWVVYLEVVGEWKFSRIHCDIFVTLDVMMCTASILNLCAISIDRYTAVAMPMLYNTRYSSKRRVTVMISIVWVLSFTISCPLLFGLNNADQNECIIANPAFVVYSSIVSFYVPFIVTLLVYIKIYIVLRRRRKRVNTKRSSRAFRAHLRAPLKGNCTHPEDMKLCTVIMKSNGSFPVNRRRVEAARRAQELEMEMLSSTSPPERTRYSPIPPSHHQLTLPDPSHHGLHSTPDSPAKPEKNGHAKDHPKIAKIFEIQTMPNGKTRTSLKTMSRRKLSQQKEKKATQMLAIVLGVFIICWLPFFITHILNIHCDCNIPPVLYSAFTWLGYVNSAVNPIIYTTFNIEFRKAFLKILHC
Procedure, shortened: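 HEK293 cells stably expressing human DRD2, pre-treated with PDE inhibitor Ro20-1724 (0.1 mM final) and compound 10 min at room temperature, then stimulated with NKH477 (200nM […]) for 30 min. cAMP read by HTRF (665/620 nm).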

[18] = target: D(2) dopamine receptor (Homo sapiens) (UniProt P14416); experiment: Dopamine D2 receptor (DRD2) small molecule antagonists, cell-based qHTS assay (AID 1963595; active = well fitted inhibition curve with a large enough effect in the signal ratio in the repeat runs, with a control signal flat; the % refers to the signal ratio)
Procedure, shortened: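 Cells were plated and grown for 24 h at 37 °C. Ro20-1724 (0.1 mM final) went in first, then compound for 10 min. NKH477 (200 nM) with quinpirole (12 nM) followed for 30 min at RT, then HTRF detection reagents for 1 h.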

[19] = p53 small molecule agonists, cell-based qHTS assay with rat liver microsomes (AID 1963578)
Procedure, shortened: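 Read-out is beta-lactamase reporter fluorescence (LiveBLAzer, 2 h, room temperature, dark) in p53RE-bla cells treated 16 h at 37 C with compound, rat liver microsomes and NADPH, both 0.5 mg/mL final.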

[20] = target: 5-hydroxytryptamine receptor 2A (Homo sapiens) (UniProt P28223); experiment: 5-hydroxytryptamine receptor 2A (HTR2A) small molecule agonists, cell-based qHTS assay (AID 1963587); note: nearly all actives have a fitted effect of over 30% in size
Procedure, shortened: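 CHO cells stably expressing human HTR2A, plated 18 h, loaded with calcium dye 1 h at 37 C. Agonist mode: compounds added and intracellular calcium fluorescence recorded kinetically for 2 min at 1 sec intervals.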

Measured: Potency

CCCOC(=O)c1ccccc1C(=O)OCCC
inactive: [1] | [2] | [3] | [4] | [5] | [6] | [7] | [8] | [9] | [10] | [11] | [12] | [13] | [14] | [15] | [16] | [17] | [18]

C[C@H]1C(=O)O[C@@H]2CCN3CC=C(COC(=O)[C@](C)(O)[C@]1(C)O)[C@H]23
inactive: [1] | [2] | [3] | [4] | [5] | [6] | [19] | [8] | [9] | [10] | [11] | [20] | [14] | [15] | [16] | [17]

C=CCN1CC[C@]23CCCC[C@H]2[C@H]1Cc1ccc(O)cc13
inactive: [1] | [2] | [3] | [4] | [5] | [6] | [19] | [8] | [9] | [10] | [20] | [12] | [13] | [14] | [15] | [16] | [17] | [18]

O=C/C=C/c1ccccc1
inactive: [1] | [2] | [3] | [4] | [5] | [6] | [19] | [8] | [9] | [10] | [14] | [15] | [16] | [18]
